# The supplement of paper PMC8728848
# This is one part of a sample in which the strongest signals are shown more often than they occur.
# Experiments:
# Experiment in all cases: glycan array binding signal (z-score within array); higher = stronger binding
# Conditions in all cases: glycan notation: IUPAC condensed, linker removed; mutation: W10H
# [1] = molecular target: Fuc(a1-2)Gal(b1-3)GalNAc(b1-3)Gal(a1-4)Gal(b1-4)Glc
# In short: (§1)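 Negative Z-scores can be read as non-binding. The Z-score is calculated within each array and then averaged across arrays of one protein sequence at different concentrations or buffers and across linkers. Arrays, 3228 in all, were curated from the Consortium for Functional Glycomics database and kept only where the protein sequence was available.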
# [2] = molecular target: Fuc(a1-2)Gal(b1-3)[Fuc(a1-4)]GlcNAc
# In short: as §1
# [3] = molecular target: Fuc(a1-2)Gal(b1-4)[Fuc(a1-3)]GlcNAc(b1-3)Gal(b1-4)[Fuc(a1-3)]GlcNAc(b1-3)Gal(b1-4)[Fuc(a1-3)]GlcNAc
# In short: as §1
# [4] = molecular target: Fuc(a1-2)Gal(b1-4)[Fuc(a1-3)]GlcNAc(b1-3)[Neu5Ac(a2-6)Gal(b1-4)GlcNAc(b1-6)]Gal(b1-4)Glc
# In short: as §1
# [5] = molecular target: Fuc(a1-2)[Gal(a1-3)]Gal(b1-3)GlcNAc(b1-3)GalNAc
# In short: as §1
# [6] = molecular target: Fuc(a1-2)[Gal(a1-3)]Gal(b1-3)GlcNAc(b1-6)GalNAc
# In short: as §1
# [7] = molecular target: Fuc(a1-2)[Gal(a1-3)]Gal(b1-4)GlcNAc(b1-2)Man
# In short: as §1
# [8] = molecular target: Fuc(a1-2)[Gal(a1-3)]Gal(b1-4)GlcNAc(b1-3)[Fuc(a1-2)[Gal(a1-3)]Gal(b1-4)GlcNAc(b1-6)]GalNAc
# In short: as §1
# [9] = molecular target: Fuc(a1-2)[GalNAc(a1-3)]Gal(b1-3)GalNAc(b1-3)Gal(a1-4)Gal(b1-4)Glc
# In short: as §1
# [10] = molecular target: Fuc(a1-3)[Gal(b1-4)]GlcNAc(b1-2)Man(a1-3)[Fuc(a1-3)[Gal(b1-4)]GlcNAc(b1-2)Man(a1-6)]Man(b1-4)GlcNAc(b1-4)[Fuc(a1-6)]GlcNAc
# In short: as §1
# [11] = molecular target: Fuc(a1-3)[Gal(b1-4)]GlcNAc(b1-3)Gal(b1-4)[Fuc(a1-3)]GlcNAc
# In short: as §1
# [12] = molecular target: Fuc(a1-3)[Gal(b1-4)]GlcNAc(b1-3)GalNAc
# In short: as §1
# [13] = molecular target: Fuc(a1-3)[GalNAc(b1-4)]GlcNAc6S
# In short: as §1
# Gal(a1-2)Gal = molecular target: Gal(a1-2)Gal
# In short: as §1
# Gal(a1-3)Gal(b1-3)GlcNAc = molecular target: Gal(a1-3)Gal(b1-3)GlcNAc
# In short: as §1
# Gal(a1-4)Gal(b1-4)Glc = molecular target: Gal(a1-4)Gal(b1-4)Glc
# In short: as §1
# [14] = molecular target: Gal(a1-4)Gal(b1-4)GlcNAc(b1-3)Gal(b1-4)Glc
# In short: as §1
# Gal(b1-2)Gal = molecular target: Gal(b1-2)Gal
# In short: as §1
# Gal(b1-3)Gal = molecular target: Gal(b1-3)Gal
# In short: as §1
# Gal(b1-3)GlcNAc(b1-2)Man = molecular target: Gal(b1-3)GlcNAc(b1-2)Man
# In short: as §1
# [15] = molecular target: Gal(b1-3)GlcNAc(b1-3)Gal(b1-4)[Fuc(a1-3)]GlcNAc
# In short: as §1
# [16] = molecular target: Gal(b1-3)[GlcNAc(b1-6)]GalNAc
# In short: as §1
# [17] = molecular target: Gal(b1-4)GlcNAc(b1-2)Man(a1-3)[Gal(b1-4)GlcNAc(b1-2)Man(a1-6)]Man(b1-4)GlcNAc(b1-4)GlcNAc
# In short: as §1
# [18] = molecular target: Gal(b1-4)GlcNAc(b1-2)[Gal(b1-4)GlcNAc(b1-4)]Man(a1-3)[GlcNAc(b1-4)][Gal(b1-4)GlcNAc(b1-2)[Gal(b1-4)GlcNAc(b1-6)]Man(a1-6)]Man(b1-4)GlcNAc(b1-4)GlcNAc
# In short: as §1
# [19] = molecular target: Gal(b1-4)GlcNAc(b1-2)[Gal(b1-4)GlcNAc(b1-6)]Man(a1-6)[Gal(b1-4)GlcNAc(b1-2)Man(a1-3)]Man(b1-4)GlcNAc(b1-4)[Fuc(a1-6)]GlcNAc
# In short: as §1
# [20] = molecular target: Gal(b1-4)GlcNAc(b1-2)[Gal(b1-4)GlcNAc(b1-6)]Man(a1-6)[GlcNAc(b1-4)][Gal(b1-4)GlcNAc(b1-2)Man(a1-3)]Man(b1-4)GlcNAc(b1-4)GlcNAc
# In short: as §1
# [21] = molecular target: Gal(b1-4)GlcNAc(b1-3)Gal(b1-4)GlcNAc(b1-2)[Gal(b1-4)GlcNAc(b1-3)Gal(b1-4)GlcNAc(b1-6)]Man(a1-6)[Gal(b1-4)GlcNAc(b1-3)Gal(b1-4)GlcNAc(b1-2)Man(a1-3)]Man(b1-4)GlcNAc(b1-4)GlcNAc
# In short: as §1
# [22] = molecular target: Gal(b1-4)GlcNAc(b1-3)Gal(b1-4)GlcNAc(b1-6)[Gal(b1-3)]GalNAc
# In short: as §1
# [23] = molecular target: Gal(b1-4)GlcNAc(b1-3)[Fuc(a1-3)GlcNAc(b1-6)]Gal(b1-4)Glc
# In short: as §1
# [24] = molecular target: Gal(b1-4)GlcNAc(b1-6)GalNAc
# In short: as §1
# Gal6S(b1-3)GlcNAc6S = molecular target: Gal6S(b1-3)GlcNAc6S
# In short: as §1
# Gal6S(b1-4)Glc = molecular target: Gal6S(b1-4)Glc
# In short: as §1
# Gal6S(b1-4)GlcNAc = molecular target: Gal6S(b1-4)GlcNAc
# In short: as §1
# GalNAc(a1-3)Gal = molecular target: GalNAc(a1-3)Gal
# In short: as §1
# GalNAc3S(b1-4)GlcNAc3S = molecular target: GalNAc3S(b1-4)GlcNAc3S
# In short: as §1
# [25] = molecular target: GlcA3S(b1-3)Gal(b1-4)GlcNAc(b1-3)Gal(b1-4)Glc
# In short: as §1
# [26] = molecular target: Man(a1-2)Man(a1-2)Man(a1-6)[Man(a1-3)]Man
# In short: as §1
# [27] = molecular target: Man(a1-2)Man(a1-3)[Man(a1-2)Man(a1-6)]Man
# In short: as §1
# [28] = molecular target: Man(a1-2)Man(a1-3)[Man(a1-2)Man(a1-6)]Man(a1-6)[Man(a1-2)Man(a1-2)Man(a1-3)]Man
# In short: as §1
# [29] = molecular target: Man(a1-2)Man(a1-3)[Man(a1-2)Man(a1-6)]Man(a1-6)[Man(a1-2)Man(a1-2)Man(a1-3)]Man(b1-4)GlcNAc(b1-4)GlcNAc
# In short: as §1
# [30] = molecular target: Man(a1-2)Man(a1-3)[Man(a1-6)]Man(a1-6)[Man(a1-2)Man(a1-3)]Man(b1-4)GlcNAc(b1-4)GlcNAc
# In short: as §1
# [31] = molecular target: Man(a1-2)Man(a1-6)[Man(a1-3)]Man(a1-6)[Man(a1-2)Man(a1-2)Man(a1-3)]Man
# In short: as §1
# [32] = molecular target: Man(a1-2)Man(a1-6)[Man(a1-3)]Man(a1-6)[Man(a1-2)Man(a1-2)Man(a1-3)]Man(b1-4)GlcNAc(b1-4)GlcNAc
# In short: as §1
# Man(a1-3)[Man(a1-6)]Man = molecular target: Man(a1-3)[Man(a1-6)]Man
# In short: as §1
# [33] = molecular target: Man(a1-3)[Man(a1-6)]Man(a1-6)[Man(a1-2)Man(a1-3)]Man(b1-4)GlcNAc(b1-4)GlcNAc
# In short: as §1
# [34] = molecular target: Man(a1-3)[Man(a1-6)]Man(a1-6)[Man(a1-3)]Man(b1-4)GlcNAc(b1-4)GlcNAc
# In short: as §1
# [35] = molecular target: Man(a1-3)[Man(a1-6)]Man(b1-4)GlcNAc(b1-4)GlcNAc
# In short: as §1
# [36] = molecular target: Neu5Ac(a2-3)Gal(b1-3)GalNAc(b1-3)Gal(a1-4)Gal(b1-4)Glc
# In short: as §1
# [37] = molecular target: Neu5Ac(a2-3)Gal(b1-3)GalNAc(b1-4)Gal(b1-4)Glc
# In short: as §1
# [38] = molecular target: Neu5Ac(a2-3)Gal(b1-3)GlcNAc(b1-2)Man(a1-3)[GlcNAc(b1-4)][Neu5Ac(a2-3)Gal(b1-3)GlcNAc(b1-2)Man(a1-6)]Man(b1-4)GlcNAc(b1-4)GlcNAc
# In short: as §1
# [39] = molecular target: Neu5Ac(a2-3)Gal(b1-3)GlcNAc(b1-3)GalNAc
# In short: as §1
# Neu5Ac(a2-3)Gal(b1-4)Glc = molecular target: Neu5Ac(a2-3)Gal(b1-4)Glc
# In short: as §1
# [40] = molecular target: Neu5Ac(a2-3)Gal(b1-4)[Fuc(a1-3)]GlcNAc6S
# In short: as §1
# [41] = molecular target: Neu5Ac(a2-6)Gal(b1-4)GlcNAc(b1-3)Gal(b1-4)GlcNAc(b1-3)Gal(b1-4)GlcNAc
# In short: as §1
# [42] = molecular target: Neu5Ac(a2-8)Neu5Ac(a2-3)[GalNAc(b1-4)]Gal(b1-4)Glc
# In short: as §1
# [43] = molecular target: Neu5Ac(a2-8)Neu5Ac(a2-8)Neu5Ac(a2-8)Neu5Ac(a2-3)[GalNAc(b1-4)]Gal(b1-4)Glc
# In short: as §1
# [44] = molecular target: Neu5Gc(b2-6)Gal(b1-4)GlcNAc
# In short: as §1
binder,measurement,setting,value
Banana lectin (Musa acuminata) (protein) MNGAIKVGAHGGNGGSAFDMGPAYRIISVKIFSGDVVDGVDVTFTYYGKTETRHYGGSGGTPHEIVLQEGEYLVGMAGEVANYHGAVVLGKLGFSTNKKAYGPFGNTGGTPFSLPIAAGKISGFFGRGGKFLDAIGVYLEPLEHHHHHH,glycan array binding signal (z-score),[1],-0.164
same,glycan array binding signal (z-score),[2],-0.188
same,glycan array binding signal (z-score),[3],-0.169
same,glycan array binding signal (z-score),[4],-0.189
same,glycan array binding signal (z-score),[5],-0.17
same,glycan array binding signal (z-score),[6],-0.147
same,glycan array binding signal (z-score),[7],-0.169
same,glycan array binding signal (z-score),[8],-0.183
same,glycan array binding signal (z-score),[9],-0.156
same,glycan array binding signal (z-score),[10],-0.148
same,glycan array binding signal (z-score),[11],-0.146
same,glycan array binding signal (z-score),[12],-0.16
same,glycan array binding signal (z-score),[13],-0.194
same,glycan array binding signal (z-score),Gal(a1-2)Gal,-0.177
same,glycan array binding signal (z-score),Gal(a1-3)Gal(b1-3)GlcNAc,-0.171
same,glycan array binding signal (z-score),Gal(a1-4)Gal(b1-4)Glc,-0.169
same,glycan array binding signal (z-score),[14],-0.141
same,glycan array binding signal (z-score),Gal(b1-2)Gal,-0.172
same,glycan array binding signal (z-score),Gal(b1-3)Gal,-0.168
same,glycan array binding signal (z-score),Gal(b1-3)GlcNAc(b1-2)Man,-0.145
same,glycan array binding signal (z-score),[15],-0.174
same,glycan array binding signal (z-score),[16],-0.157
same,glycan array binding signal (z-score),[17],-0.187
same,glycan array binding signal (z-score),[18],-0.175
same,glycan array binding signal (z-score),[19],-0.143
same,glycan array binding signal (z-score),[20],-0.204
same,glycan array binding signal (z-score),[21],-0.113
same,glycan array binding signal (z-score),[22],-0.088
same,glycan array binding signal (z-score),[23],-0.141
same,glycan array binding signal (z-score),[24],-0.163
same,glycan array binding signal (z-score),Gal6S(b1-3)GlcNAc6S,-0.174
same,glycan array binding signal (z-score),Gal6S(b1-4)Glc,-0.156
same,glycan array binding signal (z-score),Gal6S(b1-4)GlcNAc,-0.124
same,glycan array binding signal (z-score),GalNAc(a1-3)Gal,-0.158
same,glycan array binding signal (z-score),GalNAc3S(b1-4)GlcNAc3S,-0.165
same,glycan array binding signal (z-score),[25],-0.164
same,glycan array binding signal (z-score),[26],7.33
same,glycan array binding signal (z-score),[27],2.86
same,glycan array binding signal (z-score),[28],6.5
same,glycan array binding signal (z-score),[29],2.96
same,glycan array binding signal (z-score),[30],9.34
same,glycan array binding signal (z-score),[31],5.18
same,glycan array binding signal (z-score),[32],6.56
same,glycan array binding signal (z-score),Man(a1-3)[Man(a1-6)]Man,2.82
same,glycan array binding signal (z-score),[33],13.5
same,glycan array binding signal (z-score),[34],3.07
same,glycan array binding signal (z-score),[35],6.6
same,glycan array binding signal (z-score),[36],-0.167
same,glycan array binding signal (z-score),[37],-0.186
same,glycan array binding signal (z-score),[38],-0.163
same,glycan array binding signal (z-score),[39],-0.169
same,glycan array binding signal (z-score),Neu5Ac(a2-3)Gal(b1-4)Glc,-0.159
same,glycan array binding signal (z-score),[40],-0.176
same,glycan array binding signal (z-score),[41],-0.171
same,glycan array binding signal (z-score),[42],-0.146
same,glycan array binding signal (z-score),[43],-0.153
same,glycan array binding signal (z-score),[44],-0.185
